Reference: PubChem BioAssay (NCI)
This is part of a sample that, as a whole, favours compounds with a hit. Of some 83,000 tested, about 20% had one in any assay.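 For each line, cells grew in 96-well plates with the test compound present at a single concentration for 48 hours.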 Unmarked numbers belong to inactive results. Calls of active or inactive are those of the source. The calls were made as follows: active = growth percent below 10; inactive = the rest.

tested on: MOLT-4 leukemia; assay: NCI-60 one-dose screen, 48 h (100 = growth as untreated, 0 = no growth, -100 = all killed); conditions: 10 µM unless noted

Going from `Nc1c(C(=O)Nc2cccc(Cl)c2Cl)sc2nc3c(cc12)C(=O)CCC3` to `CCc1cccc(C)c1NC(=O)c1sc2nc3c(cc2c1N)C(=O)CCC3`, the growth falls from 106% to 18%.

Going from `COc1cc(C2C=C(C)N=C3SC(C)=NN32)cc(OC)c1OC` (stereo not given) to `COc1cc(-c2cc(/C=C3\CCCCC3=O)[nH]n2)cc(OC)c1OC`, the growth falls from 92.8% to 82%.

First: Nc1c(C(=O)Nc2cccc(C(F)(F)F)c2)sc2nc3c(cc12)CCCCCC3
Second: Nc1c(C(=O)Nc2cccc([N+](=O)[O-])c2)sc2nc3c(cc12)C(O)CCC3 (stereo not given)
The growth of the first is higher: 45.6% for the first, 42.2% for the second.

First: c1cc(-c2ccc3c(c2)OCO3)n2nccc2n1
Second: Cc1ccc(Cn2c(-c3nonc3N)nc3ccccc32)cc1
The growth of the first is higher: 97.1% for the first, 56.2% for the second.

Compared with `CN1C(=O)[C@H]2c3c1cccc3[C@@]13NC(=O)O[C@H]1[C@H](CCC3(C)C)C2(C)C`, `CN1CCN(c2ccc3cc(-c4nc5ccccc5[nH]4)c(=O)oc3c2)CC1` is higher in growth: 79.4% for the first, 88.4% for the second.

First: FC(F)(F)c1cccc(-n2nnc3cnc(Nc4ccc(N5CCCCC5)cc4)nc32)c1
Second: Cc1ccc(OCCn2c(C)nn(-c3ccc(Cl)cc3)c2=O)cc1
The growth of the first is lower: 63% for the first, 111% for the second.

`O=Nc1c(-c2c(O)[nH]c3ccc([N+](=O)[O-])cc23)[nH]c2ccc(O)cc12` was tested, and the growth was 2.17% (active).
In the case of `CCn1cc(C(=O)O)c(=O)c2cc(F)c(N3CCN(S(=O)(=O)c4ccc(Cl)cc4Cl)CC3)cc21`, the growth is reported as 1.8% (active).
With `CN1CCN(CCCOc2ccc3nc(Nc4ccc(C(F)(F)F)c(Cl)c4)ccc3c2)CC1` the growth was -35.7% (active).
